The nature of assay [1]: inhibitors of TNFa-induced NFkB p65 translocation, primary screen, imaging, HUVEC, MLSMR starter and 10KST1 sets (AID 438;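 active = inhibition above 20% together with a positive visual image hit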;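 note: compound added about 3h40 before a 20 min TNFalpha stimulation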;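 for inhibition: signal is the nuclear over cytoplasmic p65 intensity ratio per well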). The note with it: HUVEC TNFa-induced p65 nuclear translocation; cell count: measured here: nuclei count (cytotoxicity indicator), at 2.08 µM; inhibition: at 2 µM, stronger effect = higher value, 0% TNFa-plus-vehicle, 100% no-TNFa wells.
Assay [2] in a line: inhibitors of mutant huntingtin aggregation, primary screen, imaging, exon1htt(103Q)mCFP cells, high-content imaging (AID 483;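 active = visual image review flags a hit and inhibition of aggregation exceeds 20%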;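 note: compound exposure lasted 3 days before fixation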;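 for nuclei count: percent of the per-plate median nuclei count of sample wells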). The note with it: exon1htt(103Q)mCFP cell line, aggregate imaging, at 2 µM; inhibition of aggregation: stronger effect = higher value; nuclei count: measured here: cell count, toxicity.
Assay [3] is described as follows: inhibitors of E-selectin induction by TNFa, primary screen, imaging, HUVEC, immunofluorescence, MLSMR starter and 10KST1 sets (AID 487;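 active = visually confirmed hit in the image check and inhibition above 20%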;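 for inhibition: signal is fraction of cell area covered by stained E-selectin grains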;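 for nuclei count: 100% = median nuclei count of all wells on the same plate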). The note with it: HUVEC TNFalpha-induced E-selectin immunofluorescence imaging, at 2 µM; inhibition: stronger effect = higher value; nuclei count: measured here: cell number, toxicity.
The target of assay [4] is Voltage-gated potassium channel subunit beta-2 (Rattus norvegicus) (UniProt P62483). In words: KvBeta enzyme negative modulators, primary screen, biochemical, NADPH fluorescence (AID 622).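 Note: slope of raw intensity against log time taken from 70 to 1610 s.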 The note with it: recombinant KvBeta, 4-cyanobenzaldehyde reduction, at 10 µM, stronger effect = higher value.
Sequence of Voltage-gated potassium channel subunit beta-2 (Rattus norvegicus) (P62483 whole entry, looked up): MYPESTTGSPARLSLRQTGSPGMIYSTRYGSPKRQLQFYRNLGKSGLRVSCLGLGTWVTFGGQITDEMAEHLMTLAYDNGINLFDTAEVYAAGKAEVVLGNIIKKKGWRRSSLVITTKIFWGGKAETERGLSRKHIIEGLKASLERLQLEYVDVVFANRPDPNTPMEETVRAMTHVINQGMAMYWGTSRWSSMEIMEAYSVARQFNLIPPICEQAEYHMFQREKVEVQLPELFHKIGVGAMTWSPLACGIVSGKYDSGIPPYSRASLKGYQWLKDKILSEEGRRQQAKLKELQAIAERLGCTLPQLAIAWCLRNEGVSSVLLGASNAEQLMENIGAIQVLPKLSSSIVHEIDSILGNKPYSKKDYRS
Assay [5] shares this target. Description: KvBeta positive modulators, primary screen, biochemical, NADPH fluorescence (AID 623;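 active = NADPH fluorescence slope more negative than the mean of all samples by about 3 SD, 99.7% confidence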;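 note: fluorescence intensity change per second fitted from 20 to 320 s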). The settings on record: Recombinant KvBeta, NADPH fluorescence decrease slope, 10 min; at 10 µM; stronger effect = lower value.
For assay [6], the target named is Alpha-2C adrenergic receptor (Homo sapiens) (UniProt P18825). In words: modulators of alpha2C/GIRK thallium flux, primary screen, cell-based, HEK293 alpha2C/GIRK1/2 (AID 624;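 active = fluorescence slope after compound addition differing from the mean of all screened samples at 99.7% confidence, in either direction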;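 note: slope of fluorescence ratio to pre-addition baseline per second over 15 to 24 s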). The settings on record: thallium flux BTC fluorescence, at 10 µM, actives lie on both sides.
Sequence of Alpha-2C adrenergic receptor (Homo sapiens) (P18825 whole entry, looked up): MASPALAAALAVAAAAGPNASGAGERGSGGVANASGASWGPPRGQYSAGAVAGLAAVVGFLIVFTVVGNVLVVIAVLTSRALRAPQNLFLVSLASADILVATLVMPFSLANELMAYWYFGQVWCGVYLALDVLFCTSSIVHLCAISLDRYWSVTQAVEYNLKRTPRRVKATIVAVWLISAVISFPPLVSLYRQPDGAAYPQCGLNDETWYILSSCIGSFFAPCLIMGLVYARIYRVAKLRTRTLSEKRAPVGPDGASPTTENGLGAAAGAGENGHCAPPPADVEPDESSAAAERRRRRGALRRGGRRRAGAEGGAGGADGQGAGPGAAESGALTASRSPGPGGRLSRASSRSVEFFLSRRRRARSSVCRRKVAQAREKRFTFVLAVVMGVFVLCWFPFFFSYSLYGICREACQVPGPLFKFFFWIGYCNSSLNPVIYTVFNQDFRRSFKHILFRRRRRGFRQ
Assay [7] can be described thus: inhibitors of Sendai virus-induced IRF3 signaling, primary screen, TLR/RLR signaling modifier project, cell-based, Sendai virus stimulus, luciferase, 10K MLSCN set (AID 602276;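 active = inhibition at or above 50% at 10 µM; inactive = inhibition below 50%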;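 note: firefly luciferase from ISG56 promoter only with Renilla not read in this screen; 0% = Sendai virus plus DMSO and 100% = medium plus DMSO without virus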). The settings on record: HEK293 RL24 IRF3 luciferase reporter, at 10 µM, stronger effect = higher value.
A short description of assay [8]: inhibitors of poly I:C-induced TLR3 signaling, primary screen, cell-based, poly I:C stimulus, luciferase, 10K MLSCN set (AID 602277;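 active = inhibition of the reporter signal at or above 50%; inactive = inhibition below 50%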). The settings on record: HEK293-TLR3 RL24 IRF3 luciferase reporter, at 10 µM, stronger effect = higher value. In general terms: Reporter assays use an easily measured gene product as a stand-in for the process of interest.

Experimental findings from PubChem BioAssay are described below.

A word on the inhibition: it is the change of the read-out against control, counted positive when it falls.

Calls of active or inactive are those of the source.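 Rule for the calls, unless noted: active = fluorescence slope higher than the sample average by over 3 SD (cut at about -0.22 in these data, passing the limit was not always enough); inactive = the rest.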

Regarding `c1ccn2c(SCc3cn4ccsc4n3)nnc2c1`, the cell count in assay [1] is 586. Also, the inhibition in assay [1] was -7.3% (inactive); in assay [3] it was -20.5% (inactive); in assay [7], -1.63% (inactive); in assay [8], -34.1% (inactive). Moreover, in assay [2], the inhibition of aggregation was 19.5% (inactive). For the same compound, the nuclei count in assay [2] was found to be 90.6%; in assay [3], 111%. Also, in assay [4], the fluorescence slope is -0.544 (inactive). Further, in assay [5], the NADPH fluorescence slope was 2.4e-05 (inactive). In addition, the slope in assay [6] was 0.00536 (inactive).

As to `CCCC(=O)OCCn1c(Br)nc2c1c(=O)[nH]c(=O)n2C`, in assay [1], the cell count amounted to 627. Further, the inhibition in assay [1] was -9.1% (inactive); in assay [3], -46.5% (inactive); in assay [7], 20.4% (inactive); in assay [8], 15.6% (inactive). The inhibition of aggregation in assay [2] is -10% (inactive). The results for the nuclei count in assay [2] and in assay [3] were 127% and 121%, respectively. Besides, in assay [4], the fluorescence slope is -0.509 (inactive). In addition, the NADPH fluorescence slope in assay [5] is -3.2e-05 (inactive). Also, the slope in assay [6] is 0.00531 (inactive).

Take `Nn1c(SCC(=O)NC2CCCCC2)nnc1-c1ccc(Cl)cc1`: the cell count in assay [1] is 376. In addition, the inhibition is 0.7% (inactive) in assay [1], -114% (inactive) in assay [3], 14.6% (inactive) in assay [7] and 19% (inactive) in assay [8]. Further, the inhibition of aggregation in assay [2] was -1.9% (inactive). The figures for the nuclei count in assay [2] and in assay [3] were 106% and 108%, respectively. In addition, the fluorescence slope in assay [4] was -0.472 (inactive). Besides, the NADPH fluorescence slope in assay [5] was 6.9e-06 (inactive). Further, the slope in assay [6] is 0.00502 (inactive).

With `O=C(NCc1cccnc1)C1c2ccccc2C(=O)N1Cc1ccco1` (centres undefined), the cell count in assay [1] came to 408. The inhibition in assay [1] is 4.7% (inactive); in assay [3], 50.4% (inactive); in assay [7] it was 5.3% (inactive); in assay [8], 11% (inactive). The inhibition of aggregation in assay [2] is 7% (inactive). In addition, the figures for the nuclei count in assay [2] and in assay [3] were 115% and 113%, respectively. In assay [4], the fluorescence slope is -0.595 (inactive). The NADPH fluorescence slope in assay [5] is -1.9e-05 (inactive). In addition, the slope in assay [6] is 0.00603 (inactive).

As to `COc1ccc(Cl)cc1S(=O)(=O)n1cnc2ccccc21`, in assay [1], the cell count was 725. The inhibition in assay [1] was -4.8% (inactive); in assay [3], -42.3% (inactive); in assay [7] it was 19.3% (inactive); in assay [8], 31.3% (inactive). Also, the inhibition of aggregation in assay [2] is -5.8% (inactive). Also, the results for the nuclei count in assay [2] and in assay [3] were 92.3% and 104%, respectively. Also, in assay [4], the fluorescence slope is -0.403 (inactive). Also, the NADPH fluorescence slope in assay [5] was 9.7e-06 (inactive). In addition, the slope in assay [6] is 0.00504 (inactive).

With `CCS(=O)(=O)N1CCCC(C(=O)NCc2ccccc2Cl)C1` (centres undefined), in assay [1], the cell count came out at 257. The inhibition in assay [1] was -1.9% (inactive); in assay [3] it was -15.6% (inactive); in assay [7], 3.16% (inactive); in assay [8], -6.49% (inactive). Further, the inhibition of aggregation in assay [2] was -1.1% (inactive). The nuclei count was 107% in assay [2] and 112% in assay [3]. Also, the fluorescence slope in assay [4] was -0.608 (inactive). For the same compound, the NADPH fluorescence slope in assay [5] is -1.9e-05 (inactive). Moreover, in assay [6], the slope is 0.00474 (inactive).

Take `Cn1c(=O)c(=O)n(C)c2cc(S(=O)(=O)Nc3ccc4c(c3)OCCO4)ccc21`: the cell count in assay [1] is 354. Further, the inhibition in assay [1] is -1.2% (inactive); in assay [3] it was -21.4% (inactive); in assay [7], 45.1% (inactive); in assay [8], 35.8% (inactive). For the same compound, the inhibition of aggregation in assay [2] is -18.4% (inactive). The nuclei count came to 106% in assay [2] and 108% in assay [3]. In assay [4], the fluorescence slope is -0.421 (inactive). In addition, the NADPH fluorescence slope in assay [5] is -5.4e-05 (inactive). For the same compound, the slope in assay [6] was 0.00519 (inactive).

With `Cc1cccc(Nc2ncc3c(n2)CC(c2ccco2)CC3=O)c1` (centres undefined), the cell count in assay [1] was 386. Further, the inhibition in assay [1] was -1% (inactive); in assay [3], -29% (inactive); in assay [7], -2.61% (inactive); in assay [8], -12.4% (inactive). Further, in assay [2], the inhibition of aggregation is -7% (inactive). In addition, the results for the nuclei count in assay [2] and in assay [3] were 84.1% and 187%, respectively. Also, the fluorescence slope in assay [4] is -0.378 (inactive). For the same compound, the NADPH fluorescence slope in assay [5] is -1.7e-05 (inactive). In addition, in assay [6], the slope was 0.003 (inactive).

With `COc1nc(C)ccc1-c1noc(-c2ccncc2)n1`, the cell count in assay [1] was 255. Besides, the inhibition in assay [1] is 7% (inactive); in assay [3], -40% (inactive); in assay [7], -26% (inactive); in assay [8] it was -82.9% (inactive). In assay [2], the inhibition of aggregation is -7.3% (inactive). The figures for the nuclei count in assay [2] and in assay [3] were 36.4% and 130%, respectively. Besides, the fluorescence slope in assay [4] was -0.468 (inactive). The NADPH fluorescence slope in assay [5] was -1.8e-06 (inactive). Also, the slope in assay [6] is 0.00545 (inactive).

With `O=C(CN1CCCC1)Nc1ccc(NC(=O)Nc2ccccc2)cc1`, the cell count in assay [1] was determined as 433. Further, the inhibition is -5.7% (inactive) in assay [1], -132% (inactive) in assay [3], -33.7% (inactive) in assay [7] and -54.6% (inactive) in assay [8]. The inhibition of aggregation in assay [2] was 8.5% (inactive). In addition, the nuclei count in assay [2] came to 96.4%; in assay [3], 215%. Further, the fluorescence slope in assay [4] is -0.433 (inactive). Further, in assay [5], the NADPH fluorescence slope was 7.1e-05 (inactive). The slope in assay [6] was 0.00831 (inactive).

Take `CCN(CC(=O)Nc1c(C(=O)OC)[nH]c2ccccc12)c1ccc2c(c1)OCO2`: in assay [1], the cell count is 309. The inhibition in assay [1] was -2.1% (inactive); in assay [3] it was -53.3% (inactive); in assay [7], 20.2% (inactive); in assay [8] it was 8.63% (inactive). Moreover, in assay [2], the inhibition of aggregation is -25.6% (inactive). In addition, the nuclei count in assay [2] was 70.8%; in assay [3] it was 103%. Moreover, the fluorescence slope in assay [4] is -0.376 (inactive). In addition, the NADPH fluorescence slope in assay [5] is -6.7e-05 (inactive). The slope in assay [6] was 0.00578 (inactive).

For the compound `O=C(Cn1c(=O)n(CC2CCCO2)c(=O)c2ccccc21)c1ccccc1` (centres undefined), the cell count in assay [1] is 361. Besides, the inhibition in assay [1] was 4.4% (inactive); in assay [3], 4.5% (inactive); in assay [7], 10.8% (inactive); in assay [8], 16.3% (inactive). In addition, the inhibition of aggregation in assay [2] was 1.4% (inactive). Also, the figures for the nuclei count in assay [2] and in assay [3] were 103% and 111%, respectively. For the same compound, in assay [4], the fluorescence slope was -0.51 (inactive). Also, the NADPH fluorescence slope in assay [5] is -3.9e-05 (inactive). For the same compound, in assay [6], the slope was 0.00589 (inactive).

Take `CCOC(=O)c1cc2sc(C)cc2n1C(C)C(=O)OCC` (centres undefined): the cell count in assay [1] came to 291. Further, the inhibition in assay [1] is 0.5% (inactive); in assay [3] it was -48.6% (inactive); in assay [7], 18.2% (inactive); in assay [8], 20.3% (inactive). The inhibition of aggregation in assay [2] is -7% (inactive). For the same compound, the nuclei count in assay [2] came out at 106%; in assay [3], 123%. Further, the fluorescence slope in assay [4] is -0.607 (inactive). The NADPH fluorescence slope in assay [5] is -3.9e-05 (inactive). Further, the slope in assay [6] is 0.00348 (inactive).

As to `CCOC(=O)CC1=C(C(=O)OCC)C(c2ccc(C)o2)C(C#N)=C(N)O1` (centres undefined), the cell count in assay [1] is 339. The inhibition in assay [1] is -16.4% (inactive); in assay [3], -46.5% (inactive); in assay [7], 3.2% (inactive); in assay [8] it was 8.99% (inactive). Further, the inhibition of aggregation in assay [2] is 15.3% (inactive). The nuclei count is 91.9% in assay [2] and 94.7% in assay [3]. Moreover, the fluorescence slope in assay [4] was -0.625 (inactive). Besides, the NADPH fluorescence slope in assay [5] is 3.1e-06 (inactive). The slope in assay [6] is 0.00603 (inactive).
